Data as given in publication PMC5540273 (PLoS ONE, 2017).
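Note: KINOMEscan kinase panel screen.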

These molecules were tested on T1, MEK3. Settings: concentration: 1 μM,replicates: in singlicate; n = 1.
T1 construct: gene MAP2K3
For `CCN(CC)CCOc1ccc(Nc2ncc3cc(-c4c(Cl)cccc4Cl)c(=O)n(C)c3n2)cc1` [SB-601273], the “%Inh” value was 38%.
For `CNC(=O)c1ccccc1Sc1ccc2c(/C=C/c3ccccn3)n[nH]c2c1`, the “%Inh” value was 0%.
In the case of `C[C@@H](Oc1cc(-c2cnn(C3CCNCC3)c2)cnc1N)c1c(Cl)ccc(F)c1Cl`, the “%Inh” value is reported as 18%.
`C[C@@H]1CCN(C(=O)CC#N)C[C@@H]1N(C)c1ncnc2[nH]ccc12` was tested, and the “%Inh” value was 0%.
In the case of `Cl.Cl.NC[C@H](CC1CCCCC1)NC(=O)c1cc(Br)c(-c2ccnc3[nH]ccc23)s1` [GSK1581427], the “%Inh” value is reported as 89%.
In the case of `C=CC(=O)Nc1cc2c(Nc3ccc(F)c(Cl)c3)ncnc2cc1OCCCN1CCOCC1` [GW781483], the “%Inh” value is reported as 7%.
For `COc1ccc(C[C@@H](CN)NC(=O)c2cc(Br)c(-c3ccnc4[nH]ccc34)s2)cc1.Cl.Cl` [GSK1389063], the “%Inh” value was 95.2%.
`Cc1cc(C(=O)Nc2ccc(Oc3ccc4nc(NC(=O)C5CC5)cn4n3)cc2)nn1-c1ccccc1` was tested, and the “%Inh” value was 0%.
With `CCN(CC)CCCCNc1ncc2cc(-c3c(Cl)cccc3Cl)c(NC(=O)NC(C)(C)C)nc2n1` the “%Inh” value was 34%.
For `CN(C)CC(O)COc1ccc(Nc2nccc(-c3cnn4nc(N5CCOCC5)ccc34)n2)cc1` (stereo not drawn) [GW767488], the “%Inh” value was 82%.
For `Cc1ccc(-n2nc(C(C)(C)C)cc2NC(=O)Nc2ccc(OCCN3CCOCC3)c3ccccc23)cc1` [GW839464], the “%Inh” value was 0%.
In the case of `CC(C)N1C(=O)Cc2cc(Nc3ncc(C(F)(F)F)c(NCc4cccc(S(C)(=O)=O)c4)n3)ccc21`, the “%Inh” value is reported as 51%.
For `C[C@H]1Oc2cc(cnc2N)-c2c(nn(C)c2C#N)CN(C)C(=O)c2ccc(F)cc21`, the “%Inh” value was 83%.
For `CN(C)CCOc1ccc(-c2cc(-c3c[nH]nc3-c3ccccn3)ccn2)cc1` [GW835314], the “%Inh” value was 11%.
`Cl.Cl.NC[C@H](Cc1ccc(C(F)(F)F)cc1)NC(=O)c1cc(Br)c(-c2ccnc3[nH]ccc23)s1` [GSK1487252] was tested, and the “%Inh” value was 77%.
With `CCn1c(-c2nonc2N)nc2c(C#CC(C)(C)O)nc(OCCN)cc21.Cl.Cl` [GSK902056] the “%Inh” value was 37%.
For `Cl.Cl.Nc1nc(-c2ccc3c(N)n[nH]c3c2)cc(N2CCCC(NC(=O)c3ccccc3)C2)n1` (stereo not drawn) [GSK2286775], the “%Inh” value was 6%.
In the case of `Nc1nc(Nc2ccccc2)cc(-c2ccc3c(N)n[nH]c3c2)n1` [GSK2225749], the “%Inh” value is reported as 5%.
`O=C(NCCNc1ccnc(NCc2ccc(F)cc2)n1)c1cc2ccccc2s1` [GSK1379944] was tested, and the “%Inh” value was 0%.
`CC(C)Nc1cc(-c2ccc3c(N)n[nH]c3c2)nc(N)n1` [GSK2221681] was tested, and the “%Inh” value was 0%.
In the case of `Cl.Oc1cc(-c2nc(-c3ccccc3)[nH]c2-c2ccncc2)ccc1Cl` [SB-386023], the “%Inh” value is reported as 7%.
With `Cc1n[nH]c2ccc(-c3cc(OC[C@@H](N)Cc4ccccc4)cnc3-c3ccoc3)cc12.O=C(O)C(F)(F)F.O=C(O)C(F)(F)F` [GSK507358] the “%Inh” value was 82%.
In the case of `Cc1ccc2c(-c3ccncc3)c(-c3ccc(F)cc3)nn2c1.Cl` [GW461484], the “%Inh” value is reported as 0%.
With `Cc1occc1-c1nc(N)c(OC[C@@H](N)Cc2c[nH]c3ccccc23)cc1-c1cc2c(C)n[nH]c2cn1` [GSK1660450] the “%Inh” value was 39%.
In the case of `NC(=O)c1cc(-c2ccccc2)cc2c(C3CCNCC3)c[nH]c12` [GSK301362], the “%Inh” value is reported as 35%.
`Cc1cc2cn[nH]c2cc1-c1cccc2c(N)c(C(N)=O)nnc12` was tested, and the “%Inh” value was 58%.
In the case of `O=C(NCCCN1CCOC1=O)c1cnc(NCc2cc(Cl)ccc2Cl)nc1NC1CCCC1`, the “%Inh” value is reported as 10%.

Each molecule was assayed on T2, MEK4. Settings: concentration: 1 μM,replicates: in singlicate; n = 1.
T2 construct: gene MAP2K4
In the case of `CCN(CC)CCOc1ccc(Nc2ncc3cc(-c4c(Cl)cccc4Cl)c(=O)n(C)c3n2)cc1` [SB-601273], the “%Inh” value is reported as 47%.
For `CNC(=O)c1ccccc1Sc1ccc2c(/C=C/c3ccccn3)n[nH]c2c1`, the “%Inh” value was 0%.
In the case of `C[C@@H](Oc1cc(-c2cnn(C3CCNCC3)c2)cnc1N)c1c(Cl)ccc(F)c1Cl`, the “%Inh” value is reported as 43%.
With `C[C@@H]1CCN(C(=O)CC#N)C[C@@H]1N(C)c1ncnc2[nH]ccc12` the “%Inh” value was 0%.
`Cl.Cl.NC[C@H](CC1CCCCC1)NC(=O)c1cc(Br)c(-c2ccnc3[nH]ccc23)s1` [GSK1581427] was tested, and the “%Inh” value was 41%.
For `C=CC(=O)Nc1cc2c(Nc3ccc(F)c(Cl)c3)ncnc2cc1OCCCN1CCOCC1` [GW781483], the “%Inh” value was 0%.
With `COc1ccc(C[C@@H](CN)NC(=O)c2cc(Br)c(-c3ccnc4[nH]ccc34)s2)cc1.Cl.Cl` [GSK1389063] the “%Inh” value was 69%.
`Cc1cc(C(=O)Nc2ccc(Oc3ccc4nc(NC(=O)C5CC5)cn4n3)cc2)nn1-c1ccccc1` was tested, and the “%Inh” value was 0%.
For `CCN(CC)CCCCNc1ncc2cc(-c3c(Cl)cccc3Cl)c(NC(=O)NC(C)(C)C)nc2n1`, the “%Inh” value was 0%.
`CN(C)CC(O)COc1ccc(Nc2nccc(-c3cnn4nc(N5CCOCC5)ccc34)n2)cc1` (stereo not drawn) [GW767488] was tested, and the “%Inh” value was 60%.
`Cc1ccc(-n2nc(C(C)(C)C)cc2NC(=O)Nc2ccc(OCCN3CCOCC3)c3ccccc23)cc1` [GW839464] was tested, and the “%Inh” value was 0%.
With `CC(C)N1C(=O)Cc2cc(Nc3ncc(C(F)(F)F)c(NCc4cccc(S(C)(=O)=O)c4)n3)ccc21` the “%Inh” value was 37%.
`C[C@H]1Oc2cc(cnc2N)-c2c(nn(C)c2C#N)CN(C)C(=O)c2ccc(F)cc21` was tested, and the “%Inh” value was 65%.
`CN(C)CCOc1ccc(-c2cc(-c3c[nH]nc3-c3ccccn3)ccn2)cc1` [GW835314] was tested, and the “%Inh” value was 29%.
In the case of `Cl.Cl.NC[C@H](Cc1ccc(C(F)(F)F)cc1)NC(=O)c1cc(Br)c(-c2ccnc3[nH]ccc23)s1` [GSK1487252], the “%Inh” value is reported as 23%.
In the case of `CCn1c(-c2nonc2N)nc2c(C#CC(C)(C)O)nc(OCCN)cc21.Cl.Cl` [GSK902056], the “%Inh” value is reported as 26%.
For `Cl.Cl.Nc1nc(-c2ccc3c(N)n[nH]c3c2)cc(N2CCCC(NC(=O)c3ccccc3)C2)n1` (stereo not drawn) [GSK2286775], the “%Inh” value was 14%.
In the case of `Nc1nc(Nc2ccccc2)cc(-c2ccc3c(N)n[nH]c3c2)n1` [GSK2225749], the “%Inh” value is reported as 23%.
In the case of `O=C(NCCNc1ccnc(NCc2ccc(F)cc2)n1)c1cc2ccccc2s1` [GSK1379944], the “%Inh” value is reported as 1%.
`CC(C)Nc1cc(-c2ccc3c(N)n[nH]c3c2)nc(N)n1` [GSK2221681] was tested, and the “%Inh” value was 17%.
In the case of `Cl.Oc1cc(-c2nc(-c3ccccc3)[nH]c2-c2ccncc2)ccc1Cl` [SB-386023], the “%Inh” value is reported as 23%.
For `Cc1n[nH]c2ccc(-c3cc(OC[C@@H](N)Cc4ccccc4)cnc3-c3ccoc3)cc12.O=C(O)C(F)(F)F.O=C(O)C(F)(F)F` [GSK507358], the “%Inh” value was 35%.
With `Cc1ccc2c(-c3ccncc3)c(-c3ccc(F)cc3)nn2c1.Cl` [GW461484] the “%Inh” value was 0%.
`Cc1occc1-c1nc(N)c(OC[C@@H](N)Cc2c[nH]c3ccccc23)cc1-c1cc2c(C)n[nH]c2cn1` [GSK1660450] was tested, and the “%Inh” value was 0%.
For `NC(=O)c1cc(-c2ccccc2)cc2c(C3CCNCC3)c[nH]c12` [GSK301362], the “%Inh” value was 34%.
For `Cc1cc2cn[nH]c2cc1-c1cccc2c(N)c(C(N)=O)nnc12`, the “%Inh” value was 68%.
In the case of `O=C(NCCCN1CCOC1=O)c1cnc(NCc2cc(Cl)ccc2Cl)nc1NC1CCCC1`, the “%Inh” value is reported as 0%.
